From PubChem BioAssay (NCI) come the findings set out here.

This is part of a sample that, as a whole, favours compounds with a hit. Of some 83,000 tested, about 20% had one in any assay.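 Results are percent growth after 48 hours of single-concentration exposure. 100 means growth as in untreated cells, lower positive values show inhibition; negative values down to -100 show cell death.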 Unmarked numbers belong to inactive results. The source made the active and inactive calls. The calls were made as follows: active = growth percent below 10; inactive = the rest.

Some test systems named below: HT29 colon; SNB-75 CNS; SNB-19 CNS; U251 CNS; PC-3 prostate; SK-MEL-5 melanoma; UACC-62 melanoma; LOX IMVI melanoma; SK-MEL-28 melanoma; SK-MEL-2 melanoma; SN12C renal; UO-31 renal; ACHN renal; A498 renal; CCRF-CEM leukemia; MOLT-4 leukemia; SR leukemia; TK-10 renal; CAKI-1 renal; EKVX NSCLC.
Common to all, as to assay: NCI-60 one-dose screen, 48 h (100 = growth as untreated, 0 = no growth, -100 = all killed)
Holding throughout (conditions): 10 µM

Take `COc1cc(-c2cc(/C=C/C(=O)c3ccc(F)c(F)c3)[nH]n2)cc(OC)c1OC`: the growth with HT29 colon was 53.7%; with SNB-75 CNS it was 56.7%; in the assay on SNB-19 CNS it was 67.8%; in the assay with U251 CNS, 41.5%; in the assay on PC-3 prostate, 11.7%; in the assay on SK-MEL-5 melanoma, 75.6%. The growth in the assay with UACC-62 melanoma is 51.4%; in the assay with LOX IMVI melanoma, 55.9%; in the assay with SK-MEL-28 melanoma, 73.4%; with SK-MEL-2 melanoma, 83.1%; in the assay with SN12C renal, 39.2%; with UO-31 renal, 61.2%. Moreover, the growth is 36.8% in the assay on ACHN renal; 60.9% in the assay on A498 renal; 33.3% with CCRF-CEM leukemia; 41% in the assay with MOLT-4 leukemia; 44.3% in the assay on SR leukemia.
On to `O=C(Nc1cccc(-n2cc(-c3ccncc3)c(-c3ccc(O)c(Cl)c3)n2)c1)Nc1ccc(Cl)c(Cl)c1`, for which the growth is 37.8% in the assay on HT29 colon; 7.7% (active) in the assay on SNB-75 CNS; 38.2% in the assay with SNB-19 CNS; -70.9% (active) in the assay with U251 CNS; -7.87% (active) with PC-3 prostate; -47% (active) in the assay with SK-MEL-5 melanoma. Moreover, the growth with UACC-62 melanoma was -43% (active); with LOX IMVI melanoma, -34.4% (active); in the assay with SK-MEL-28 melanoma it was -21.5% (active); in the assay with SN12C renal it was 17%; with UO-31 renal, -11.3% (active); in the assay on TK-10 renal, 16.7%. For the same compound, the growth in the assay with ACHN renal was 9.03% (active); with CAKI-1 renal, -21.1% (active); with A498 renal, 23.2%; with CCRF-CEM leukemia it was 0.782% (active); in the assay on MOLT-4 leukemia it was -10% (active); with SR leukemia, -0.568% (active).
`COc1ccc2c(c1)N(CCO)C1=C(C(=O)OC1)C2c1cc(OC)c(OC)c(OC)c1` (stereo unspecified): the growth is -4.82% (active) in the assay with HT29 colon; 38.3% in the assay on SNB-75 CNS; 19.1% in the assay on SNB-19 CNS; 9.9% (active) in the assay on U251 CNS; 21.9% in the assay on PC-3 prostate; -24.7% (active) in the assay on SK-MEL-5 melanoma. Further, the growth was 8.69% (active) in the assay with UACC-62 melanoma; 25.1% in the assay on LOX IMVI melanoma; 65.6% in the assay with SK-MEL-28 melanoma; 40.3% with EKVX NSCLC; 26% in the assay on SN12C renal; 15.2% in the assay with UO-31 renal. Also, the growth in the assay with TK-10 renal was 66%; with ACHN renal it was 32.8%; with CAKI-1 renal it was 6.97% (active); in the assay with A498 renal, -12.2% (active); with CCRF-CEM leukemia, 11.6%; in the assay on MOLT-4 leukemia, 19.3%. The growth in the assay with SR leukemia is 23.5%.
Regarding `Cc1ccc(C)c(C(O)(c2cc(C)ccc2C)C2(O)CCCCC2)c1`, the growth is 90% with HT29 colon; 95.9% in the assay on SNB-75 CNS; 98.8% in the assay with SNB-19 CNS; 90.1% in the assay on U251 CNS; 86.8% in the assay with PC-3 prostate; 99.4% in the assay with SK-MEL-5 melanoma. Further, the growth in the assay on UACC-62 melanoma was 89.7%; with LOX IMVI melanoma it was 86.6%; with SK-MEL-28 melanoma, 105%; in the assay on SN12C renal, 96.8%; with UO-31 renal, 87.7%; in the assay with TK-10 renal, 89.8%. Further, the growth with ACHN renal was 89%; in the assay with CAKI-1 renal, 80.5%; in the assay with A498 renal, 94.5%; with CCRF-CEM leukemia, 94.3%; with MOLT-4 leukemia it was 71.5%; in the assay on SR leukemia, 85.1%.
Consider `O=C1OCC2=C1C(c1ccc(Cl)c(Cl)c1)c1cc3c(cc1N2CCO)OCCO3` (stereo unspecified), for which the growth was 2.95% (active) in the assay on HT29 colon; 30.3% in the assay on SNB-75 CNS; 33.1% in the assay with SNB-19 CNS; 18.2% with U251 CNS; 19.1% in the assay on PC-3 prostate; 29.9% in the assay with SK-MEL-5 melanoma. In addition, the growth with UACC-62 melanoma is 22.5%; in the assay on LOX IMVI melanoma, 44.3%; with SK-MEL-28 melanoma it was 53%; in the assay with EKVX NSCLC, 42.3%; in the assay with SN12C renal, 41.7%; in the assay with UO-31 renal it was 22%. For the same compound, the growth is 57% in the assay on TK-10 renal; 46.2% with ACHN renal; 34.1% in the assay on CAKI-1 renal; -5.46% (active) in the assay on A498 renal; 7.16% (active) in the assay with CCRF-CEM leukemia; 19.9% with MOLT-4 leukemia. Moreover, the growth in the assay on SR leukemia was 27.9%.
As to `CSc1nc(=O)n(Cc2ccc(F)cc2)c(=O)n1Cc1ccc(C)cc1`, the growth in the assay on HT29 colon was 101%; in the assay on SNB-75 CNS it was 74.9%; with SNB-19 CNS, 100%; in the assay on U251 CNS, 94.7%; in the assay with PC-3 prostate, 88.5%; with SK-MEL-5 melanoma, 107%. Besides, the growth is 93.5% with UACC-62 melanoma; 90.9% in the assay on LOX IMVI melanoma; 108% in the assay on SK-MEL-28 melanoma; 108% in the assay with SK-MEL-2 melanoma; 96.3% in the assay with SN12C renal; 80.1% with UO-31 renal. Moreover, the growth was 84.9% in the assay on CAKI-1 renal; 106% in the assay with A498 renal; 98.5% with CCRF-CEM leukemia; 92.4% in the assay on MOLT-4 leukemia; 84.4% in the assay with SR leukemia.
Take `c1ccc([C@H]2CN3CCSC3=N2)cc1`: the growth was 101% in the assay with HT29 colon; -20.8% (active) in the assay on SNB-75 CNS; 110% in the assay with SNB-19 CNS; 107% in the assay with U251 CNS; 98.9% in the assay with PC-3 prostate; 103% with SK-MEL-5 melanoma. In addition, the growth in the assay on UACC-62 melanoma was 99%; in the assay on LOX IMVI melanoma, 102%; in the assay on SK-MEL-2 melanoma, 105%; in the assay on EKVX NSCLC, 98.3%; with SN12C renal it was 109%; in the assay on UO-31 renal, 88.2%. The growth in the assay on TK-10 renal was 112%; in the assay with ACHN renal, 107%; with CAKI-1 renal, 93.6%; with A498 renal, 85%; in the assay with CCRF-CEM leukemia it was 99.1%; with MOLT-4 leukemia, 98.5%. The growth in the assay on SR leukemia was 103%.
As for `C/C(=N\Nc1nc2ccccc2s1)c1ccncn1`, the growth in the assay with HT29 colon is 25.1%; with SNB-75 CNS, 61.8%; in the assay on SNB-19 CNS, 51.1%; in the assay on U251 CNS it was 33.6%; in the assay with PC-3 prostate, 27.3%; in the assay on SK-MEL-5 melanoma it was 31.4%. Besides, the growth was 41.7% in the assay on UACC-62 melanoma; 31.5% in the assay on LOX IMVI melanoma; 63% with SK-MEL-2 melanoma; 22.7% in the assay on EKVX NSCLC; 46.7% in the assay with SN12C renal; 19.8% with UO-31 renal. Moreover, the growth was 50.6% in the assay with TK-10 renal; 12.6% in the assay on ACHN renal; 29.9% in the assay with CAKI-1 renal; 63.3% with A498 renal; 5.95% (active) in the assay with CCRF-CEM leukemia; 2.87% (active) with MOLT-4 leukemia. Besides, the growth in the assay on SR leukemia was 17.8%.
